Data: PubChem BioAssay AID1259245 (Vanderbilt High Throughput Screening Facility, 2017)
The whole screen tested about 40,000 compounds, of which about 1,400 (3.5%) were called active.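 How the source made its calls: active means any of four per-well response measures lying three or more SD from its plate-wide compound average, in either direction; inactive means the rest, inconclusive results apart.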 The list comes from a sample in which actives are over-represented; it also holds similar structures and randomly drawn compounds.

Target: Voltage-dependent calcium channel gamma-2 subunit (Mus musculus) + Glutamate receptor 2 (Rattus norvegicus) (UniProt O88602+P19491)
Experiment: AMPAR-TARP gamma-2 complex positive or negative modulation – cell-based, membrane potential dye, primary screen (AID 1259245)
Details: HEK293 GluA2+stargazin, membrane potential dye (FDSS), glutamate EC50, at 30 µM, hits were called plate by plate, in both directions; compound max-min signal: compound-alone response (agonism); glutamate slope, % of max: measured here: glutamate response slope, % max

Voltage-dependent calcium channel gamma-2 subunit (Mus musculus) + Glutamate receptor 2 (Rattus norvegicus), sequence (O88602 whole entry, looked up): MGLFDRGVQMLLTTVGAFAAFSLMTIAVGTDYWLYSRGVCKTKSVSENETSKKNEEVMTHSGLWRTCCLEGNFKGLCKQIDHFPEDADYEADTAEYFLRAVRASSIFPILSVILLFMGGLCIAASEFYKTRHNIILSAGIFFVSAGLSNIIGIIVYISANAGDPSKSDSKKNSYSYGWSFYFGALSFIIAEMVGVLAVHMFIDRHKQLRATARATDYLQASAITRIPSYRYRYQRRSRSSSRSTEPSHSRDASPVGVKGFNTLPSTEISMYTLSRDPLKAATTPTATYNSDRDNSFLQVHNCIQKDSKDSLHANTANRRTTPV
Voltage-dependent calcium channel gamma-2 subunit (Mus musculus) + Glutamate receptor 2 (Rattus norvegicus), sequence (P19491 whole entry, looked up): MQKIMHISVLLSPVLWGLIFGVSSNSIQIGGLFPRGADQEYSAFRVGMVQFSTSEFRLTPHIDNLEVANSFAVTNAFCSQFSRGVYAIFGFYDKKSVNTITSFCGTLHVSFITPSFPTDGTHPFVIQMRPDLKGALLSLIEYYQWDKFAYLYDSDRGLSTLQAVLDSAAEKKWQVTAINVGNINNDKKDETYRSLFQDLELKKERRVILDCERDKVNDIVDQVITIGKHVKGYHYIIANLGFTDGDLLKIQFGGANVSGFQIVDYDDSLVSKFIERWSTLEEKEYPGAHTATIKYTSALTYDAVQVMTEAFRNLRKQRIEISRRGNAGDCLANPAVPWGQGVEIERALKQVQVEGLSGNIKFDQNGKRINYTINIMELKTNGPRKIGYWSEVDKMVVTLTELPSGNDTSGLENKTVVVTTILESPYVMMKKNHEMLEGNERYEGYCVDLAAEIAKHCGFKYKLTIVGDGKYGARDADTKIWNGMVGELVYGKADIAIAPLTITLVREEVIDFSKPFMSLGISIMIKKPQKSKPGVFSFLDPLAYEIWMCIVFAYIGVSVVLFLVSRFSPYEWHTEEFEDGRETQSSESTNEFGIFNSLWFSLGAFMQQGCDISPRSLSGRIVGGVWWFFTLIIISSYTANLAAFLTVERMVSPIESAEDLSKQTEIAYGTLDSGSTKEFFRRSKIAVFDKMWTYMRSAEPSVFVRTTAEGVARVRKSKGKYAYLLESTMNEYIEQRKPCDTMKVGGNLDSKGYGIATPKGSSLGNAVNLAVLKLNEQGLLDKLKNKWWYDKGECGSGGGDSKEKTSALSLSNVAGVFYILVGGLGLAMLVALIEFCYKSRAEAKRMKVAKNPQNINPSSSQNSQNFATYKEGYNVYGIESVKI

Row | SMILES | compound max-min signal | glutamate response, % of max | glutamate slope, % of max
1 | O=C(NCc1ccc(Cl)cc1)C(=O)NCc1c(F)cccc1F | 0.122 | 54.4% (inactive) | 66.8%
2 | Cc1nc(NC(=O)c2ccc3c(c2)CCCC3)sc1C | 0.129 | 29.7% (inactive) | 50.6%
3 | Cc1nn(CCNC(=O)c2cccc([N+](=O)[O-])c2)c(C)c1Cl | 0.133 | 50.5% (inactive) | 65.4%
4 | COc1ccc(OC)c2sc(N(CCN3CCOCC3)C(=O)c3cccs3)nc12 | 0.221 | 45.8% (inactive) | 65.3%
5 | COCC(C)(O)CNC(=O)Cc1cccc(C)c1 (centres undefined) | 0.0936 | 4.21% (active) | 14.9%
6 | O=[N+]([O-])c1cccc(S(=O)(=O)NCC(c2cccs2)N2CCOCC2)c1 (centres undefined) | 0.129 | 23.5% (active) | 44.4%
7 | CCc1ccc(NC(=O)Cn2c(=O)c3c(N4CCN(C(C)=O)CC4)ccnc3n(C)c2=O)cc1 | 0.159 | 32.2% (active) | 55.8%
8 | Cc1ccccc1CN1C(=O)C2(c3ccccc31)N(c1ccc(F)c(F)c1)C(=O)CS2(=O)=O (centres undefined) | 0.109 | 63.6% (inactive) | 74.8%
9 | Cc1cc(C)c2c(n1)nn1c(-n3ccnc3)cc(C)nc21 | 0.202 | 43.8% (inactive) | 65.7%
10 | COc1cccc(C(=O)Nc2nnc(-c3ccc(OC)c(OC)c3)o2)c1 | 0.128 | 35.2% (inactive) | 53.9%
11 | COc1ccccc1NC(=O)c1csc(NS(=O)(=O)c2ccccc2)n1 | 0.0914 | 30.6% (inactive) | 47.5%
12 | CN1CCN(c2ccc(-c3cccc(NC(=O)COc4ccc(F)cc4F)c3)nn2)CC1 | 0.0723 | 38.5% (inactive) | 60.1%
13 | O=C(NCCNc1ccc(Nc2ccncc2)nn1)c1cccc2ccccc12 | 0.274 | 30.8% (inactive) | 57.7%
14 | CCSc1ccccc1C(=O)N1CCN(c2ccc(-c3ccccn3)nn2)CC1 | 0.198 | 34.1% (active) | 45%
15 | O=C(Nc1ccc2c(c1)OCO2)c1ccc(S(=O)(=O)N2CCCCCC2)cc1 | 0.123 | 36.1% (inactive) | 60.4%
16 | CN1C(=O)Cc2cc(NC(=O)NC(c3ccccc3)c3ccccc3)ccc21 | 0.121 | 41.8% (inactive) | 60.5%
17 | CCOC(=O)c1ccc(NC(=O)c2cccnc2)cc1 | 0.0638 | 27.5% (inactive) | 53.7%
18 | CCc1nc2sc(C(c3ccc(F)c(F)c3)N3CCN(C(C)=O)CC3)c(O)n2n1 (centres undefined) | 0.111 | 52.6% (inactive) | 74.4%
19 | CCc1cccc(CC)c1NC(=O)Cn1nc(-c2ccco2)c2sc(N3CCCCC3)nc2c1=O | 0.0682 | 31.2% (inactive) | 54.8%
20 | CCOc1ccc(-c2ccc(N3CCN(C(=O)c4ccc5nsnc5c4)CC3)nn2)cc1 | 0.0304 | 15.3% (inactive) | 32.9%
21 | COc1ccc(S(=O)(=O)Nc2ccc(N3CCCCS3(=O)=O)cc2)cc1F | 0.0701 | 25.7% (inactive) | 44.9%
22 | COC(=O)N1CCC(CNC(=O)c2ccc(F)cc2)CC1 | 0.0851 | 46.6% (inactive) | 66.5%
23 | Cc1ccc(-c2nc3c(C)cc(C)cc3c(=O)o2)cc1 | 0.127 | 23.3% (inactive) | 45.9%
24 | COc1ccc(S(=O)(=O)NCC(O)c2cccn2C)c(C)c1 (centres undefined) | 0.107 | 43.5% (inactive) | 60.7%
25 | CC(=O)N1CCN(c2ccnc3c2c(=O)n(CC(=O)NCC2CCCO2)c(=O)n3C)CC1 (centres undefined) | 0.0945 | 51% (inactive) | 78.2%

Row | SMILES | compound max-min signal | glutamate response, % of max | glutamate slope, % of max
26 | CCCCCOc1cccc(C(=O)Nc2ccc(S(=O)(=O)Nc3nnc(CC)s3)cc2)c1 | 0.112 | 38.7% (inactive) | 62.1%
27 | COc1ccc(-c2ccc(N3CCN(C(=O)c4ccc(=O)[nH]n4)CC3)nn2)cc1 | 0.0223 | 13.3% (inactive) | 24.1%
28 | Cc1ccc(-n2ncc3c(=O)n(CC(=O)N4CCc5ccccc54)cnc32)cc1C | 0.12 | 54.7% (inactive) | 80.7%
29 | CCn1ccnc1N1CCN(C(=O)CCS(=O)(=O)c2ccccc2)CC1 | 0.0601 | 11.8% (inactive) | 23.3%
30 | O=S(=O)(CCCOc1ccc(F)cc1)NCCCc1ccccc1 | 0.118 | 50.6% (inactive) | 66.1%
31 | COC(=O)c1cc(OC)c(OC)cc1NC(=O)c1cc(C)oc1C | 0.112 | 34.9% (inactive) | 55.7%
32 | O=C(COc1ccc(Cl)cc1)NCCOc1ccc2nnc(-c3cccc(F)c3)n2n1 | 0.0351 | 38.7% (inactive) | 69.7%
33 | CCOc1ccc(-c2ccc(=O)n(CCCC(=O)Nc3cc(Cl)ccc3OC)n2)cc1 | 0.0223 | 14.7% (inactive) | 28.2%
34 | COc1cccc2sc(N(Cc3ccco3)C(=O)CSCc3ccccc3)nc12 | 0.0832 | 31.9% (inactive) | 54.9%
35 | COc1ccc(Cl)cc1NC(=O)Nc1cc(N2CCCS2(=O)=O)ccc1C | 0.0964 | 36.6% (inactive) | 48.9%
36 | COc1nn(C)cc1C(=O)NCCN1CCN(S(C)(=O)=O)CC1 | 0.0954 | 49.7% (inactive) | 63.9%
37 | O=C(NCC1(c2cccs2)CC1)Nc1c(F)cccc1F | 0.107 | 24.4% (inactive) | 44%
38 | Cc1cccc(Cn2c(=O)c3c(nc4n(-c5ccccc5O)c(C)c(C)n34)n(C)c2=O)c1 | 0.11 | 3.33% (active) | 16.2%
39 | COc1cn(CC(=O)Nc2ccc(NC(C)=O)cc2)c(CSc2ncccn2)cc1=O | 0.0519 | 26.3% (inactive) | 40.3%
40 | COc1cc([N+](=O)[O-])ccc1NC(=O)c1ccccc1NS(=O)(=O)c1ccccc1 | 0.141 | 22.1% (active) | 34.2%
41 | Cc1cc(C)c2c(n1)sc1c(=O)n(CC(=O)Nc3ccc(F)cc3F)cnc12 | 0.126 | 45.2% (inactive) | 70.3%
42 | O=C(NC(=S)Nc1ccc(S(=O)(=O)N2CCOCC2)cc1)c1sc2ccccc2c1Cl | 0.0349 | 29.8% (inactive) | 52.2%
43 | O=C(Nc1cccc(N2CCCS2(=O)=O)c1)c1cccc(F)c1 | 0.0432 | 21.4% (inactive) | 45.7%
44 | CCn1nnc2c(N3CCN(CC(=O)Nc4c(C)cc(C)cc4C)CC3)ncnc21 | 0.0423 | 21.5% (inactive) | 39.9%
45 | CCOc1ccc(N2CCCn3c2nc2c3c(=O)n(CCN3CCOCC3)c(=O)n2C)cc1 | 0.074 | 10% (inactive) | 27.7%
46 | COCCCn1c(C(=O)Nc2cccnc2)cc2c(=O)n(C)c(=O)n(C)c21 | 0.306 | 24.6% (active) | 44.9%
47 | CC(=O)c1sc(NC(=O)C2CCCN(S(C)(=O)=O)C2)nc1-c1ccccc1 (centres undefined) | 0.126 | 21.7% (inactive) | 40.2%
48 | COc1ccc2nc(N(CCN3CCOCC3)C(=O)c3ccc([N+](=O)[O-])o3)sc2c1 | 0.173 | 42.6% (active) | 68.7%
49 | CCN1CC(c2nc3ccccc3n2Cc2ccc(Cl)cc2)CC1=O (centres undefined) | 0.0749 | 45% (inactive) | 70.4%
50 | Cc1cnc2c(c1NCCc1ccc(S(N)(=O)=O)cc1)c(=O)n(C)c(=O)n2C | 0.167 | 32.2% (active) | 50%

Row | SMILES | compound max-min signal | glutamate response, % of max | glutamate slope, % of max
51 | C=CCNC(=O)NC1CCCCC1N1C(=O)CSC1=O (centres undefined) | 0.12 | 10.5% (inactive) | 45.6%
52 | COc1ccc(S(=O)(=O)N2CCN(c3ccc4nncn4n3)CC2)cc1C | 0.114 | 18.4% (inactive) | 44.4%
53 | COc1ccc(N2CCN(CCNS(=O)(=O)c3ccc(Cl)s3)CC2)cc1 | 0.131 | 37.9% (inactive) | 47.8%
54 | CCOC(=O)c1csc(NC(=O)c2cc(C)no2)n1 | 0.211 | 21.3% (active) | 37.1%
55 | CC(C)c1cc(NCCN2CCOCC2)n2ncc(-c3ccccc3)c2n1 | 0.126 | 34% (inactive) | 54.5%
56 | Cc1nc2ccccn2c1C(=O)Nc1ccc2c(c1)CC(=O)N2C | 0.213 | 46.6% (active) | 65.1%
57 | Cc1cccc(C)c1NC(=O)Cn1c(=O)n(C(C)C)c(=O)c2nscc21 | 0.121 | 32.1% (active) | 45.8%
58 | COc1ccc(CCNC(=O)Cn2nc(-c3ccccc3OC)ccc2=O)cc1 | 0.0465 | 26.6% (inactive) | 53.9%
59 | CCOc1ccc(Nc2cc(C)nc3c4c(C)cc(C)nc4nn23)cc1 | 0.205 | 36.4% (inactive) | 58.7%
60 | Cc1nn(-c2ccccc2)c2ncc(C(=O)Nc3ccc(F)cc3F)c(Cl)c12 | 0.0815 | 20.8% (inactive) | 43.5%
61 | Cc1cc(C)n(CCNC(=O)/C=C/c2cccs2)n1 | 0.131 | 25.6% (inactive) | 56.8%
62 | CCOCCn1c(=NC(=O)c2cc(C)no2)sc2cc(OC)c(OC)cc21 | 0.187 | 27.5% (active) | 50.7%
63 | COc1ccc([N+](=O)[O-])cc1NC(=O)c1ccno1 | 0.13 | 15.2% (inactive) | 32.1%
64 | Cn1cnc2cc(OC(=O)c3ccc(=O)[nH]n3)ccc21 | 0.276 | 33% (active) | 52.5%
65 | Cc1ccc(-n2ncc3c(=O)n(CC(=O)N4CCOCC4)cnc32)cc1C | 0.0678 | 29.7% (inactive) | 52.9%
66 | COc1cc(C(=O)Nc2nnc(-c3ccc(SC)cc3)o2)cc(OC)c1OC | 0.0956 | 30.8% (inactive) | 51.3%
67 | O=C(NC(C(=O)N1CCCCC1)C12CC3CC(CC(C3)C1)C2)c1ccc(F)cc1 (centres undefined) | 0.0524 | 56.1% (active) | 79.2%
68 | Cc1cc(C)n(CCNC(=O)c2nc(-c3cnccn3)no2)n1 | 0.147 | 48.6% (inactive) | 86.3%
69 | COc1ccc(CNC(=O)C(=O)NCC2CCN(Cc3cccs3)CC2)cc1 | 0.0534 | 41.2% (inactive) | 57.3%
70 | O=C(Nn1cnc2c(cnn2-c2cccc(Cl)c2)c1=O)c1ccc(-c2ccccc2)cc1 | 0.0867 | 36% (inactive) | 64%
71 | CN(C)C(CNC(=O)C(=O)Nc1ccc2c(c1)OCCO2)c1cccn1C (centres undefined) | 0.0533 | 30.5% (inactive) | 63.5%
72 | CN(C)S(=O)(=O)NCC#CCN1CCc2ccccc2C1 | 0.0659 | 38.5% (inactive) | 57.8%
73 | COc1ccccc1NC(=O)Cn1cc(-c2nnc(-c3ccco3)o2)c2ccccc21 | 0.137 | 42.8% (inactive) | 63.9%
